The values below come from PubChem BioAssay (NCATS).

Structures are written as SMILES. A number with no mark means an inactive call. Inconclusive results are not listed. Activity calls are given as the source filed them. Unless noted, the call rests on the fitted dose curve; in most records, active means well fitted curve in the direction sought with a large enough effect; inconclusive means small, poorly fitted or top-dose-only effect, or another doubt; inactive means no such curve, though single readings can be large; an effect the other way counts as inactive or inconclusive.

Test [1] has as its target Lysosomal acid glucosylceramidase (Homo sapiens) (UniProt P04062). Briefly: Glucocerebrosidase-p2 (AID 348; in the data active means potency below about 10 µM; further: potency means the concentration at half of the fitted maximal effect). Conditions: purified GBA, blue fluorogenic substrate, 40 min. The method, boiled down:
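Compounds titrated from 0.6 nM upwards against 0.2 nM enzyme in pH 5.9 citric acid/KH2PO4, taurocholate, tween-20; blue fluorogenic substrate 80 uM, 40 min room temperature, stopped and read Ex 365/Em 440 for AC50.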

The nature of test [2]: AP1 Signaling Pathway (AID 357; active means well fitted curve in either direction with a large enough effect, not every such curve was filed as active;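 further: ME-180 reporter cells stimulated with EGF at its EC50 level; on the % scale 0 is the no-effect control and ±100 the full control effect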). Conditions: ME-180 AP-1-bla reporter, EGF-induced, beta-lactamase ratio, 5 h; at 7.69 µM (top of the series) unless noted. The method, boiled down:
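Beta-lactamase reporter under AP-1 response element, ME-180 background. Stimulus: EC50 EGF. Compound exposure 5 h, 37 °C. Detection: CCF4, 2.5 h RT, 460/530 nm. Values: AC50 from titration.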

Test [3] can be described thus: NFAT Signaling Pathway (AID 444; active means well fitted curve in either direction with a large enough effect, not every such curve was filed as active;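 further: carbachol stimulus at about its EC50 of 1 µM final; on the % scale 0 is the no-effect control and ±100 the full control effect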). Conditions: Jurkat NFAT-bla M1, carbachol, beta-lactamase ratio, 5 h; at 7.69 µM (top of the series) unless noted. The essentials: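 Read-out: CCF4 FRET ratio (460 nm/530 nm) after 1 h RT dye loading, used for %activity and AC50 from titration series. Cells: Jurkat NFAT-β-lactamase/M1 line, treated with compound plus 1 uM carbachol for 5 h, 37 °C.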

Test [4] in a line: Stat Signaling Pathway (AID 446; active means well fitted curve in either direction with a large enough effect, not every such curve was filed as active;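 further: ME-180 cervical cancer cells given 40 pM IL-6 alongside compound; SIE-controlled beta-lactamase reporter measured as 460/530 nm FRET emission ratio; on the % scale 0 is the no-effect control and ±100 the full control effect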). Conditions: ME-180 SIE beta-lactamase reporter, IL-6 stimulated, 5 h; at 7.69 µM (top of the series) unless noted. The essentials: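 ME-180 SIE-bla cells; overnight plating; cpd + IL-6 40 pM, 5 h, 37 C; LiveBLAzer 2.5 h RT; 460/530 nm emission ratio. Normalized to 300 pM IL-6 and 125 nM JAK inhibitor controls.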
For test [5], the target named is Glucocorticoid receptor (Homo sapiens) (UniProt P04150). Briefly: GR-GFP Redistribution (AID 450;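 active means compounds whose dose series gives a full or clear partial fitted curve of increased nuclear translocation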; further: potency means the concentration at half of the fitted maximal effect). Conditions: U2OS GR-GFP nuclear translocation, laser cytometry, 2 h.
Sequence of Glucocorticoid receptor (Homo sapiens) (P04150 whole entry, looked up, the tested form may be a part): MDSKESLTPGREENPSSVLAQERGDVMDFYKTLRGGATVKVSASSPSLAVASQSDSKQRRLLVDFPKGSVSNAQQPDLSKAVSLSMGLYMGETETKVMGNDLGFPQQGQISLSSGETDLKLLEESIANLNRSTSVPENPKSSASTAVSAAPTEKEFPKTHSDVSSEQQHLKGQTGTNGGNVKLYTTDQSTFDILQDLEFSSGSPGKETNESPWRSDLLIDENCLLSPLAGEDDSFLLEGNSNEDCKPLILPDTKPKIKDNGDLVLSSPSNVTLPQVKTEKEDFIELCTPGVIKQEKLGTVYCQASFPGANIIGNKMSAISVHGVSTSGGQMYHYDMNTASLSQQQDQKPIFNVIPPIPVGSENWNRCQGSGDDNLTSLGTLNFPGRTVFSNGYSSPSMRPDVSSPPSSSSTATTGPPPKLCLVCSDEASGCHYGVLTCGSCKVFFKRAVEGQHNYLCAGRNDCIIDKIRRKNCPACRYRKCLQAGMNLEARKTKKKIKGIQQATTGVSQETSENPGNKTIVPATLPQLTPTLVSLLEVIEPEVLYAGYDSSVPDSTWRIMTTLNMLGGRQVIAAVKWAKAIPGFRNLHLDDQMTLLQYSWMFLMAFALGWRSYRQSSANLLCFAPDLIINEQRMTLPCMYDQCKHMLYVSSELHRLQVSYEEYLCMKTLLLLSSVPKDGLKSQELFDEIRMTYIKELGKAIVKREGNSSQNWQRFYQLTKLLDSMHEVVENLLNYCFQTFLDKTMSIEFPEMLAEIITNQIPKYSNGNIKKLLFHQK
Test [6] shares this target. Briefly: GR-EFC Redistribution (AID 451; calls by dose curve; further: potency means the concentration at half of the fitted maximal effect). Conditions: CHO-K1 GR-EFC translocation, beta-gal luminescence, 2 h. The essentials: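 Translocation of GR-ED fusion to nuclear EA restores b-gal, read by luminescence after 1 h room-temperature detection. Engineered CHO-K1 biosensor cells, 1,000/well, exposed 2 h at 37 C to titrations up to 46 uM final.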
Test [7] concerns the target Mitogen-activated protein kinase 10 (Mus musculus) (UniProt Q61831). Briefly: JNK3 AlphaScreen Assay (AID 530; active means well fitted curve in either direction with a large enough effect, not every such curve was filed as active;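 further: kinase came from lysate of stimulated human HepG2 cells; signal reports phosphorylation of biotinylated GST-cJun 1-79 at Ser73 with 10 µM ATP; on the % scale 0 is the no-effect control and ±100 the full control effect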). Conditions: JNK3 lysate, c-Jun phosphorylation; series mostly up to 57.1 µM. The method, boiled down:
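Compound titrations were preincubated 15 minutes at room temperature with substrate, antibody and pre-activated JNK3-containing HepG2 lysate. Reactions were started with 10 uM ATP and stopped with EDTA-containing bead buffer for AlphaScreen detection.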
For orientation: In Alpha technology, singlet oxygen from a donor bead excites a nearby acceptor bead.

Test [8] addresses 3',5'-cyclic-AMP phosphodiesterase 4B (Homo sapiens) (UniProt Q07343). Briefly: qHTS Assay for Inhibitors of PDE-IV (AID 607; active means well fitted activation curve with a large enough effect in the main read-out, with a control signal flat, not every such curve was filed as active; further: % of control where 0% means no effect). Conditions: HEK293 ACTOne CNG channel cells, membrane potential fluorescence; series mostly up to 22.9 µM. The method, boiled down: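 ACTOne HEK293 cells carry a modified cAMP-gated CNG channel and express endogenous PDE4; plated 1000 cells/well, compounds up to 22.9 uM final. Membrane-potential dye fluorescence (ex 535/em 590) was read; parental cells received 10 uM forskolin + 100 uM RO 20-1724.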
In general terms: In qHTS, concentration-response curves come from the screen itself.

The target in test [9] is Dual specificity protein kinase CLK4 (Homo sapiens) (UniProt Q9HAZ1). As to the kind of experiment: qHTS Assay for Inhibitors of CDC-like Kinase 4 (Kinase-Glo Assay) (AID 1770). Further: nearly all actives have a fitted effect of over 65% in size. Further: potency means the concentration at half of the fitted maximal effect. Conditions: recombinant Clk4, Kinase-Glo ATP depletion luminescence; series mostly up to 66.7 µM. The essentials:
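Recombinant human Clk4 (25 nM) phosphorylated RS repeat peptide (100 uM) with 1 uM ATP in Tris pH 7.5/MgCl2/EGTA/DTT/Triton buffer for 4.5 h at room temperature. Residual ATP was quantified by Kinase-Glo luciferase luminescence.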

Test [10] shares this target. Briefly: qHTS Assay for Inhibitors of CDC-like Kinase 4 (ADP-Glo Assay) (AID 1771). Further: nearly all actives have a fitted effect of over 70% in size. Further: potency means the concentration at half of the fitted maximal effect. Conditions: recombinant CLK4, ADP-Glo luminescence; series mostly up to 80 µM. The essentials:
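25 nM Clk4 with 100 uM RS repeat peptide and 1 uM ATP (final) in buffer with 2 mM MgCl2, 0.5 mM EGTA, 2.5 mM DTT, 0.01% Triton X-100; 1 h at room temperature; ADP-Glo luminescence for ADP formed.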

Test [11] has the same target. Briefly: qHTS Assay for Inhibitors of CDC-like Kinase 4 (ADP-FP Assay) (AID 1795). Further: nearly all actives have a fitted effect of over 60% in size. Further: potency means the concentration at half of the fitted maximal effect. Conditions: Transcreener ADP fluorescence polarization; series mostly up to 50 µM. The method, boiled down:
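Recombinant human Clk4 (6.25 nM) phosphorylated RS repeat peptide (100 uM) with 1 uM ATP in Tris pH 7.5/MgCl2/EGTA/DTT/Triton buffer for one hour. ADP was quantified by Transcreener competitive fluorescence polarization against an ADP calibration curve.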

Test [12] can be described thus: Primary qHTS for small molecule stabilizers of the endoplasmic reticulum resident proteome: Secreted ER Calcium Modulated Protein (SERCaMP) assay (AID 1508630). Further: on the % scale 0 is the no-effect control and ±100 the full control effect. Conditions: SH-SY5Y GLuc-SERCaMP (Gaussia luciferase released on ER calcium loss) secretion, thapsigargin, luminescence; series mostly up to 38.4 µM. The method, boiled down: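 GLuc-SERCaMP-expressing SH-SY5Y cells, pretreated 16 h with compound, are challenged with thapsigargin to empty ER calcium stores; after 4 h, coelenterazine is added directly to the medium and luminescence is imaged.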

Test [13] concerns the target Ubiquitin carboxyl-terminal hydrolase 1 (Homo sapiens) (UniProt O94782). As to the kind of experiment: Inhibitors of USP1/UAF1: Pilot qHTS (AID 504865).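 Further: rhodamine fluorescence freed from ubiquitin-rhodamine substrate followed over time; top concentration of the series differs between compounds; on the % scale 0 is the no-effect control and ±100 the full control effect; nearly all actives have a fitted effect of over 35% in size.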 Conditions: purified USP1/UAF1, Ub-rhodamine cleavage fluorescence; series mostly up to 54.9 µM. The essentials:
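USP1/UAF1 complex (1nM) preincubated with compound 15 min at room temperature, then Ub-Rho substrate (150nM final) added. Fluorescence read kinetically at 480/540 nm, 6 reads every 60 seconds. Buffer: 50mM HEPES pH 7.8, 0.5mM EDTA, 0.1 mg/ml BSA, 1mM TCEP, 0.01% Tween-20.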

Test [14] has as its target Cytochrome P450 3A4 (Homo sapiens) (UniProt P08684). Briefly: qHTS Assay for Inhibitors and Substrates of Cytochrome P450 3A4 (AID 884). Further: potency means the concentration at half of the fitted maximal effect; nearly all actives have a fitted effect of over 50% in size. Conditions: recombinant CYP3A4, Luciferin-PPXE luminescence; series mostly up to 57.1 µM. The method, boiled down: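 20 nM human CYP3A4 with 25 uM Luciferin-PPXE (at KM) in 200 mM KPO4, preincubated 10 min with compound; NADPH regeneration started a 60 min RT reaction. Luciferin detected by luminescence, normalized to 57 uM ketoconazole as full inhibition.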

The target is the same in test [15]. Briefly: qHTS Assay for Activators of Cytochrome P450 3A4 (AID 885). Further: nearly all actives have a fitted effect of over 65% in size. Conditions: recombinant CYP3A4, Luciferin-PPXE luminescence, 60 min; series mostly up to 57.1 µM. The method, boiled down: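 20nM CYP3A4 + 25uM Luciferin-PPXE (=KM), 200mM KPO4; cpd 10 min RT; NADPH regen, 60 min RT; stop w/ detection buffer, 20 min; luminescence. Normalized to 57 uM ketoconazole.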

Test [16] has as its target Cytochrome P450 2C19 (Homo sapiens) (UniProt P33261). Briefly: qHTS Assay for Inhibitors and Substrates of Cytochrome P450 2C19 (AID 899). Further: potency means the concentration at half of the fitted maximal effect; nearly all actives have a fitted effect of over 60% in size. Conditions: recombinant CYP2C19, luciferin-H EGE luminescence; series mostly up to 57.1 µM. The method, boiled down: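 Reactions contain 5nM enzyme, 10uM Luciferin-H EGE (KM) and 50mM KPO4; compound preincubates 10 min at 37C, NADPH regeneration starts turnover for 60 min. Luminescence after detection reagent gives activity.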

Sequence of Dual specificity protein kinase CLK4 (Homo sapiens) (Q9HAZ1 whole entry, looked up): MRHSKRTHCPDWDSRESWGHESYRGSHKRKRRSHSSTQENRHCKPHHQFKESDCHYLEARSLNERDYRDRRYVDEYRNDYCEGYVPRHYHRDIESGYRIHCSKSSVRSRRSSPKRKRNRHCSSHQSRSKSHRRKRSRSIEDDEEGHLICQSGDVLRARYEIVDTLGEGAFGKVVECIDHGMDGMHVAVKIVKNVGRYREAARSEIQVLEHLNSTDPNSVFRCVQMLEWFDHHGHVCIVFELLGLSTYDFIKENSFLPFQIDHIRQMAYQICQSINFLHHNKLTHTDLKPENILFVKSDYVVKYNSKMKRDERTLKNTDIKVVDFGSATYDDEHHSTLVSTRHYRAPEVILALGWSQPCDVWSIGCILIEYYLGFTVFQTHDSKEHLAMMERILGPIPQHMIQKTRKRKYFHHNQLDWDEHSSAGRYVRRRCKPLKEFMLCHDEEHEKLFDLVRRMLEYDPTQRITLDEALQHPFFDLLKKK
Sequence of Cytochrome P450 3A4 (Homo sapiens) (P08684 whole entry, looked up): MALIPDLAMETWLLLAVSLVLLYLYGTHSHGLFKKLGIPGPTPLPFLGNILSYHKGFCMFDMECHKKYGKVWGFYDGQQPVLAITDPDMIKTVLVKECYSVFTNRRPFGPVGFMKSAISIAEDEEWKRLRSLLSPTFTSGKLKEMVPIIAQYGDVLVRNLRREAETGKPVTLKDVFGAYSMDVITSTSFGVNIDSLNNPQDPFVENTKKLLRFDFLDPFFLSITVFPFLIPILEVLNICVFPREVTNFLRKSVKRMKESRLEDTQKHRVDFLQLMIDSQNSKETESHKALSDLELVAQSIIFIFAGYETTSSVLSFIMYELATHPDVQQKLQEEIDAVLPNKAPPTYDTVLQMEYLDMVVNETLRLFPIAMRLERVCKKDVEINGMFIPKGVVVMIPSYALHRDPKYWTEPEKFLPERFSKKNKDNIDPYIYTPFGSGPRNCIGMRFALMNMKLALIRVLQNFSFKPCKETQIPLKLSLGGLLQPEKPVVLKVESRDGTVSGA
Sequence of Lysosomal acid glucosylceramidase (Homo sapiens) (P04062 whole entry, looked up): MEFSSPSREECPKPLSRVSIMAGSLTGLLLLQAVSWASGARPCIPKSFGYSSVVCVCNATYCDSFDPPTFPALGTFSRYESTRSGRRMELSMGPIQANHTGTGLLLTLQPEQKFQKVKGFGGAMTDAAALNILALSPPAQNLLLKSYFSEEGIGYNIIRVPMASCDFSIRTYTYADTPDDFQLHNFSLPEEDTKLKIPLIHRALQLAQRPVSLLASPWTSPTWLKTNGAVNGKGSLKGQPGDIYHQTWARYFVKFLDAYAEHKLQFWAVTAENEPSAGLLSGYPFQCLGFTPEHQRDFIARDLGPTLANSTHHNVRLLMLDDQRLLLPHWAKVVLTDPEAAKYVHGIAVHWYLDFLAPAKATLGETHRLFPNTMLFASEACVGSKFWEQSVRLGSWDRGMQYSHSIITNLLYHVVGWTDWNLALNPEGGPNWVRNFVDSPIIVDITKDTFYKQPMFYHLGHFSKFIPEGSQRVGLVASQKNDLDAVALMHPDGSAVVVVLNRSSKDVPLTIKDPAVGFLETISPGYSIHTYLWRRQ
Sequence of 3',5'-cyclic-AMP phosphodiesterase 4B (Homo sapiens) (Q07343 whole entry, looked up): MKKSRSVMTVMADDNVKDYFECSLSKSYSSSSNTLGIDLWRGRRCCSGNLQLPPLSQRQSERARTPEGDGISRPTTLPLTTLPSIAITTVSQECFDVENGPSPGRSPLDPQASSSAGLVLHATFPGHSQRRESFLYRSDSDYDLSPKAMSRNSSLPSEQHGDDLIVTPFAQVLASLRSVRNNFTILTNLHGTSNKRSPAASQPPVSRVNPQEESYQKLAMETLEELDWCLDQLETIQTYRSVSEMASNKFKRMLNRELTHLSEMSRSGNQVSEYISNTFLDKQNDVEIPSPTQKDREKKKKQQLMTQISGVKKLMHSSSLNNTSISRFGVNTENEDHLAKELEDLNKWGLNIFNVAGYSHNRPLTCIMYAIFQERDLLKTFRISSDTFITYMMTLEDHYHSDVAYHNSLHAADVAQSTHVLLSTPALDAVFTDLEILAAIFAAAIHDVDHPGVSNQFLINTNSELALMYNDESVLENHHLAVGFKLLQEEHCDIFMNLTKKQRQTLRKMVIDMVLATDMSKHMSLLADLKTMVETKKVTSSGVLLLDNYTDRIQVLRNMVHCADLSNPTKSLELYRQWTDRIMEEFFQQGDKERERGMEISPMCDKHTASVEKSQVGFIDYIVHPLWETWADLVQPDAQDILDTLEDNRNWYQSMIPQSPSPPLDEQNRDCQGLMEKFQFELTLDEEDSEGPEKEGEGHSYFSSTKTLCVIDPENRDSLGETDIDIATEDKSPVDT
Sequence of Ubiquitin carboxyl-terminal hydrolase 1 (Homo sapiens) (O94782 whole entry, looked up): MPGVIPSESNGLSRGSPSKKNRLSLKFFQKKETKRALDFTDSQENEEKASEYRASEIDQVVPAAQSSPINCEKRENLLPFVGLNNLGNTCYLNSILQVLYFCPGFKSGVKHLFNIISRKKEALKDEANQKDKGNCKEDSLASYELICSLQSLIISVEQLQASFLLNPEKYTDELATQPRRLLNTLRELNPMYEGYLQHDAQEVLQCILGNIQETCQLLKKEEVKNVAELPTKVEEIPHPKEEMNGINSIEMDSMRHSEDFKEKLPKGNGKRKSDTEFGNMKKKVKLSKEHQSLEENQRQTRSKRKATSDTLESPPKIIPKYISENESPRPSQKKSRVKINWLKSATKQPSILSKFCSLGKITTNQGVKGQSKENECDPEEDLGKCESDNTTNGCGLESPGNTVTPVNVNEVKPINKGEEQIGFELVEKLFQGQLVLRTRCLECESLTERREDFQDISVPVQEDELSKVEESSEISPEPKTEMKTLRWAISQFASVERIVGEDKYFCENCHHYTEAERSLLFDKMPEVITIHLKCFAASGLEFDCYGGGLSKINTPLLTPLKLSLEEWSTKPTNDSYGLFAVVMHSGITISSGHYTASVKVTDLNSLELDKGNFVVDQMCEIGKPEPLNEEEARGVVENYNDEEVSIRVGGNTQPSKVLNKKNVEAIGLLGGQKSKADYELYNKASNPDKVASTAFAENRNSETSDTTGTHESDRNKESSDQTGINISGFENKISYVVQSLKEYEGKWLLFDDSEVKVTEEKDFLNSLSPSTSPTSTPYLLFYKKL
Sequence of Cytochrome P450 2C19 (Homo sapiens) (P33261 whole entry, looked up): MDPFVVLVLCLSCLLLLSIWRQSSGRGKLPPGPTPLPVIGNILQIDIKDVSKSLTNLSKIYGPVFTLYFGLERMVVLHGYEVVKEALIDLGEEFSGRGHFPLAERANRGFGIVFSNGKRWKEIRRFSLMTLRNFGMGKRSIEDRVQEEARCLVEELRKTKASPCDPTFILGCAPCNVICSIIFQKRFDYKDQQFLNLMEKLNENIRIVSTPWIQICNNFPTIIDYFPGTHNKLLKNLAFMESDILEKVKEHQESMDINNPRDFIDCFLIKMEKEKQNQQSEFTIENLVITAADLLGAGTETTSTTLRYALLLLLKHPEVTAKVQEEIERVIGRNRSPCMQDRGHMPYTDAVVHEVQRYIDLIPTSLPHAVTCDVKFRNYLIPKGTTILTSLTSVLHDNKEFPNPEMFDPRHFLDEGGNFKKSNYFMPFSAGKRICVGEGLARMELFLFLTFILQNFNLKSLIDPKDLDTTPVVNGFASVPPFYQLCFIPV

On to `Cc1cnc(CNc2cc(-c3ccc4c(c3)OCO4)ncn2)cn1`, for which the Potency was greater than 11.4 µM in [1]; greater than 46 µM in test [5]; greater than 46 µM in test [6]; 3.98 µM (active) in test [9]; 3.55 µM (active) in test [10]; 12.6 µM (active) in test [11]. In addition, the activity change, negative = inhibition in test [2] was -3.49%; in [3], 7.15%. Moreover, the activity, negative = inhibition in [4] is -3.34%. In addition, the Potency result in test [7] and in [8] was “inactive” in each case. The result in test [12] was inactive.

In the case of `Cn1cc(-c2nc3cnc(OCc4ccccc4)nc3n(CCC#N)c2=O)c2ccccc21`, the Potency in [1] was greater than 11.4 µM; in [5], greater than 46 µM; in [6], greater than 46 µM. In addition, the activity change, negative = inhibition is 3.51% in test [2] and 9.29% in test [3]. Besides, in test [4], the activity, negative = inhibition is 27.1%. Besides, the Potency result in test [7], in test [8], in test [9], in test [10], in test [11] and in [13] was “inactive” in each case. The outcome in test [12] was inactive.

With `COc1ccccc1CNc1nc(-c2ccccc2OC)nc2ccccc12`, the Potency in test [1] was greater than 11.4 µM; in test [5] it was greater than 46 µM; in [6], greater than 46 µM. Moreover, the activity change, negative = inhibition in [2] was 6.17%; in [3], -24.7%. In addition, in test [4], the activity, negative = inhibition is -10.4%. The Potency entry in test [7], in [9], in test [10] and in test [11] was “inactive” throughout. Also, the result in test [12] was inactive.

Turning to `Cc1noc(C)c1-c1cncnc1Nc1ccccc1`, the Potency is greater than 2.29 µM in test [1], greater than 46 µM in test [5], greater than 46 µM in [6] and 3.16 µM (active) in [14]. In addition, the activity change, negative = inhibition in test [2] was 13.6%; in test [3], 11.7%. Moreover, in test [4], the activity, negative = inhibition is 10.3%. Further, the Potency entry in test [7], in [8], in [15], in test [9], in test [10] and in test [11] was “inactive” throughout. In addition, in test [13], the Potency result is “inactive”. Besides, in [12], the result was inactive.

Take `CN(Cc1ccco1)c1cc(-c2ccccc2C(F)(F)F)ncn1`: the values for the Potency in [1], in test [5] and in test [6] were greater than 11.4 µM, greater than 46 µM and greater than 46 µM, respectively. The activity change, negative = inhibition in [2] is 9.11%; in test [3] it was -16.3%. Besides, the activity, negative = inhibition in [4] is 3.49%. In addition, the Potency entry in test [7], in test [8], in test [9], in test [10], in [11] and in test [13] was “inactive” each time. Also, the outcome in [12] was inactive.

Turning to `COc1cccc(Nc2ncc3nc(-c4ccc(Cl)cc4)c(=O)n(C[C@H]4CCCO4)c3n2)c1`, the Potency in test [1] was greater than 11.4 µM; in test [5], greater than 9.22 µM; in test [6], greater than 46 µM. In addition, the activity change, negative = inhibition in test [2] is -20.5%; in test [3] it was 2.35%. Besides, the activity, negative = inhibition in test [4] is 4.74%. Besides, the Potency entry in test [7], in [8], in [15], in [9], in [10] and in test [11] was “inactive” throughout. Further, in test [12], the outcome was inactive.

With `COc1ccccc1-c1cc(N(C)Cc2ccco2)ncn1`, the Potency in [1] is greater than 11.4 µM; in test [5] it was greater than 46 µM; in [6], greater than 46 µM; in test [16], 3.98 µM (active); in test [9] it was 28.2 µM (active); in test [10], 35.5 µM (active). The activity change, negative = inhibition in test [2] is 28.4%; in test [3] it was -15.8%. Moreover, the activity, negative = inhibition in test [4] is 5.75%. For the same compound, the Potency result in [7], in test [8], in [11] and in [13] was “inactive” each time. Moreover, in test [12], the result was inactive.
